Screening results (PubChem BioAssay)
p53ts 32C kill – p53ts cell cytotoxicity, permissive temperature. H1299-p53A138V at 32C, ATP luminescence viability, 24 h. Potency, µM (doses to about 46.1 µM), for the others: at the highest dose activity change, negative = cytotoxicity, most hits filed as cytotoxic. actives 0.93% (n = 130,000). AID 924;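 note: 0% = DMSO and -100% = full killing by reference compound; nearly all actives have a fitted effect of over 55% in size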
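Viability by ATPlite luminescence after 24 h compound treatment (up to 46 uM) at the permissive 32C. Cells are H1299 carrying p53 A138V. Scale runs from DMSO basal to 100 uM tamoxifen as full kill; AC50 from Hill fits.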
IkB sig inh – inhibitors of IkB signaling in ABC-DLBCL cells. Potency, µM (top dose mostly 57.1 µM), without a hit: top-dose IkBa stabilization activation. AID 445. actives 0.04% (n = 110,000). ABC-DLBCL IkBa-CBG/CBR dual luciferase ratio, 4 h; response scale: scaled: untreated 0%, proteasome inhibitor 100%; active = well fitted curve in the direction sought with a large enough effect in the signal ratio, not every such curve was filed as active; inconclusive = small, poorly fitted or top-dose-only effect, or a change in a side signal; the % refers to the signal ratio;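 note: the direction sought is a rising ratio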
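In this assay, an IκBα–CBG68 fusion accumulates when IKK-driven degradation is blocked; native CBR normalizes for cell number. OCI-Ly3 cells were treated 4 h with compound and doxycycline, then green and red light read after Chroma-Glo addition.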
Peg3 imprint – inducers of genomic imprint erasure in mouse ES cells | mouse ES Peg3-LacZ reporter, beta-gal luminescence, 40 h | Potency, µM (titrated, usually from 60.7 µM), for inactives: top-dose activity change, positive = activation, most hits filed as activators | actives 0.02% (n = 110,000) | AID 1948
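Gelatin-coated wells received 300 freshly trypsinized female ES cells with a Peg3LacZ-Neo reporter on the maternal allele, then incubated 40 hours at 37C. BetaGlo was added for 5 minutes at room temperature before a single luminescence read.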
p53ts 39C tox – p53ts cell cytotoxicity, nonpermissive temperature; H1299-p53A138V viability at 39C, ATP luminescence, 24 h; Potency, µM (highest dose often 46.1 µM), inactives show at the highest dose activity change, negative = cell killing, usual class: cytotoxic; actives 1.5% (n = 130,000); note: % is set by controls: 0 for no effect and ±100 for the full control effect; nearly all actives have a fitted effect of over 55% in size
ERK AVP block – blocks ERK signaling stimulated by vasopressin | HEK293-V1b, vasopressin-stimulated pERK AlphaScreen | Potency, µM (highest dose often 57.5 µM), without a hit: at the top dose activity, negative = inhibition, usual class: inhibitors | actives 0.99% (n = 72,000) | AID 995; note: % is set by controls: 0 for no effect and ±100 for the full control effect; nearly all actives have a fitted effect of over 55% in size
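qHTS, compounds titrated on V1b-expressing HEK293 cells. Preincubation 30 min at 37C, vasopressin 25 nM for 5 min, lysis 10 min, bead incubation 5 hr at room temperature.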
An asterisk follows results filed as active; ? = inconclusive; / = not tested or not shown; ! = a repeat was not active; [ ] = another dose, or the depositor's remark. Shown are actives, neighbours in structure and some others; about 2.3% of the full set was active somewhere. Unless noted, calls come from the whole dose curve; as a rule, active = well fitted curve in the direction sought with a large enough effect; inconclusive = small, poorly fitted or top-dose-only effect, or another doubt; inactive = no such curve, though single readings can be large; an effect the other way counts as inactive or inconclusive. Potency is the fitted concentration of half-maximal effect.

SMILES	p53ts 32C kill	IkB sig inh	Peg3 imprint	p53ts 39C tox	ERK AVP block
Cc1ccc(-n2ncc3c(NCCCN(C)C)ncnc32)cc1Cl	25.8%	0.5%	-4.0%[10.9 µM]	15.8µM*	/
COC(=O)CC[C@@H](C)C1CC[C@H]2[C@H]3CC[C@H]4C[C@@H]5CCC4(C)[C@@]3(O5)[C@@H](Br)[C@@H](Br)[C@@]12C (stereo partly drawn)	/	/	-9.9%[10.9 µM]	/	/
Cc1cc(Nc2cccc(F)c2)nc(-c2ccccc2O)n1	?	?	-23.0%	15.8µM*	7.94µM*
CC1CCCCN1CCCNC(=O)c1ccc(Cc2nc3ccccc3[nH]2)cc1 (stereo not drawn)	8.5%	/	/	2.0%	/
Cc1ccc(-n2nc3c(N4CCC(C(=O)NC(C)c5ccccc5)CC4)nnc(C)c3c2C)cc1 (stereo not drawn)	?	?	-6.4%[10.9 µM]	15.8µM*	/
Clc1cccc(-c2nnc(SCc3nc4ccccc4[nH]3)n2Cc2ccco2)c1	0.7%	?	-11.7%	20.1%	?
COc1ccc(NC(=O)c2c(C)oc3ccc(O)c(CN4CCC(C)CC4)c23)cc1Cl	-5.8%	?	-6.5%[10.9 µM]	31.6µM*	/
CCn1c(=O)cc(C(=O)OC)sc1=Nc1ccc(F)c(F)c1	20µM*	?	-38.6%	16.9%	?
C[N+]1(C)CCO[C@](O)(c2ccccc2)C1	0.7%[9.22 µM]	2.0%[11.4 µM]	-6.9%[10.9 µM]	18.2%[9.22 µM]	14.5%[11.5 µM]
c1c2c(cc3sc(N4CCOCC4)nc13)OCO2	10µM*	6.1%	-89.2%	?	11.2%
Cc1cccc(OCC(=O)Nc2ccc(-c3nc4cc(C)ccc4o3)c(O)c2)c1	-25.4%	3.0%	-6.3%[10.9 µM]	10µM*	/
CC1(C)OC(C(O)(c2cccc3c2oc2ccccc23)c2cccc3c2oc2ccccc23)C(C(O)(c2cccc3c2oc2ccccc23)c2cccc3c2oc2ccccc23)O1 (stereo not drawn)	0.7%[9.22 µM]	/	/	5.3%[9.22 µM]	1.7%[11.5 µM]
Cc1ccc(Cl)cc1-n1ncc2c(NC3CCCCC3)ncnc21	-0.6%	?	-8.4%[10.9 µM]	4.3%	/
COc1c(O)cc2oc3cc(O)c(CC=C(C)C)c(O)c3c(=O)c2c1CC=C(C)C	10µM*!	1.1%[11.4 µM]	-25.6%	31.6µM*	-1.5%
O=C(O)CNC(=O)c1ccccc1O	-6.0%[9.22 µM]	-0.2%[11.4 µM]	-15.0%[10.9 µM]	-13.5%[9.22 µM]	-7.1%[11.5 µM]
COc1cc2oc(-c3ccccc3)cc(=O)c2cc1OC	-15.6%	-1.3%[11.4 µM]	-17.1%	-15.4%	-16.5%
COc1ccc(C(=O)/C=C/c2cn(CC(O)CN(CC(C)C)CC(C)C)c3ccccc23)cc1 (stereo not drawn)	-6.4%	-0.5%	-17.0%[10.9 µM]	-13.7%	/
Cc1ccc(S(=O)(=O)N2CCCC2C(=O)Nc2nc3ccccc3s2)cc1 (stereo not drawn)	40.2%	?	-21.7%	13.3%	-6.7%
COc1ccc2nc(NCN3C(=O)c4ccccc4C3=O)sc2c1	8.1%[9.22 µM]	1.9%[11.4 µM]	-2.6%[10.9 µM]	-0.6%[9.22 µM]	10.0%[11.5 µM]
CCOC(=O)c1sc(NC(=O)C2CC2)cc1C	12.6µM*	-2.3%	-58.8%	12.6µM*	/
CC(C)=NO[C@@H](C)c1cc(-c2c(C)cc(C)cc2C)no1	-2.3%[9.22 µM]	/	/	11.5%[9.22 µM]	13.1%[11.5 µM]
COc1ccc(-c2cc3nc4n(c(=O)c3s2)CCC4)cc1	5.01µM*	2.9%	-89.4%	5.01µM*	-13.0%
C[C@@H]1NCC[C@H](CC(=O)O)[C@H]1CC(=O)O	4.3%[9.22 µM]	-0.6%[11.4 µM]	-2.2%[10.9 µM]	2.7%[9.22 µM]	-3.9%[11.5 µM]
O=C(Nc1ccccc1)N1CC=C(c2ccc(F)cc2)CC1	-3.4%	?	-40.0%	-5.4%	-10.1%
O=C(Nc1cccc(Cn2cccn2)c1)c1cc2c(s1)CCCC2	-23.5%	?	-28.7%	-26.9%	20µM*
SMILES	p53ts 32C kill	IkB sig inh	Peg3 imprint	p53ts 39C tox	ERK AVP block
COc1cccc(NC(=O)c2sc3nc4n(c(=O)c3c2C)CCC4)c1	?	1.1%	-12.9%[10.9 µM]	-19.4%	/
CCCCn1c(NC(=O)c2ccccc2)c(C#N)c2nc3ccccc3nc21	?	?	-29.9%	6.31µM*	?
CC[C@H](C)[C@@H]1O[C@]2(CC[C@@H]1C)C[C@H]1C[C@H](CC=C(C)[C@@H](O[C@H]3C[C@H](OC)[C@H](O[C@H]4C[C@H](OC)[C@H](O)[C@H](C)O4)[C@H](C)O3)[C@@H](C)C=CC=C3CO[C@@H]4[C@@H](O)C(C)=C[C@H](C(=O)O1)[C@@]34O)O2	10µM*	14.4%	/	5.01µM*	-21.7%
Cc1ccc(NS(=O)(=O)c2ccc3oc(=O)c4ncn(C)c4c3c2)cc1C	?	?	-4.2%[10.9 µM]	?	/
O=C1C[C@H]2OCC=C3CN4CC[C@@]5(C(=O)O)[C@H](N1)C2[C@H]3C[C@H]45 (stereo partly drawn)	/	/	-2.2%[10.9 µM]	/	/
CSc1ccc(CCNC(=O)c2ccc3c(c2)nc2n3CCCCC2)cc1	-8.9%	?	-15.0%[10.9 µM]	-11.8%	/
O=C(Nc1nnc(-c2ccco2)s1)c1ccccc1	?	?	-68.7%	?	-4.3%
COc1ccccc1C(=O)Nc1cccc(-c2cn3ccsc3n2)c1	-29.1%	?	-13.2%	-29.8%	-21.0%
O=C(/C=C/c1cn(CC(O)CN2CCCCCC2)c2ccccc12)c1ccccc1 (stereo not drawn)	-12.8%	?	-10.7%[10.9 µM]	?	/
C[N@+]1(CCC(=O)c2ccccc2)CC[C@H]2CC[C@H](C2)C1	-0.9%[9.22 µM]	0.8%[11.4 µM]	17.4%[10.9 µM]	-5.1%[9.22 µM]	-8.7%[11.5 µM]
FC(F)(F)c1cc(-c2ccco2)nc(NCc2cccs2)n1	?	5.2%	-9.9%	20µM*	19.3%
O=C(CSc1nc2ccccc2[nH]1)N1CCN(c2ccc(F)cc2)CC1	3.5%	10.7%	-11.9%	4.3%	25.1µM*
O=C(NC1CC1)c1ccc(Cn2c(SCc3ccccc3F)nc3cccnc32)cc1	15.8µM*	/	/	/	/
Cc1cc(C)cc(OC(=O)c2cc(-c3ccc4c(c3)OCCO4)on2)c1	?	1.7%	-19.3%[10.9 µM]	12.6µM*	/
COc1ccc(CCCO[C@@H](Cn2ccnc2)c2ccc(OC)cc2)cc1	?	?	-15.8%	31.6µM*	?
CC(=O)Nc1ccc2c(c1)/C(=C/c1ccc([N+](C)(C)C)cc1)c1ccccc1-2	3.9%[9.22 µM]	0.1%[11.4 µM]	-3.7%[10.9 µM]	6.2%[9.22 µM]	10.9%[11.5 µM]
Cc1csc2nc(-c3cccc(NC(=O)c4ccccc4F)c3)cn12	?	?	6.7%[10.9 µM]	6.31µM*	/
Cc1ccc2nc(NC(=O)CNS(=O)(=O)c3ccc(Br)s3)sc2c1	-13.1%	?	-18.8%	-10.4%	-18.8%
Cc1ccccc1OC(=O)c1cc(-c2ccc3c(c2)OCCO3)on1	?	2.0%	-21.4%[10.9 µM]	?	/
Cn1c(=O)c2c(nc(NCc3ccccc3)n2Cc2ccccc2)n(C)c1=O	-13.4%	6.1%	-20.6%[10.9 µM]	-3.7%	/
CCOc1cccc(-c2nc3cc(C)ccc3o2)c1	15.8µM*	2.3%	-61.2%	?	71.7%
CCCNC(=O)OC[C@@H]1O[C@H](CCO/N=C(\C)CCN2CCc3nc(CC)c(CC)cc3C2)C=C[C@@H]1Oc1ccc(OC)cc1	3.1%[9.22 µM]	/	/	-0.3%[9.22 µM]	19.5%[11.5 µM]
CCc1nc(C)c(C#N)c2cc(OC)c(OC)cc12	-2.2%	-0.9%	-1.6%	1.0%	25.1µM*
Cc1ccccc1CCNC(=O)c1ccc2c(c1)nc1n2CCOC1	7.94µM*	-0.7%	-14.9%[10.9 µM]	6.31µM*	/
CC(C)=CCc1c(O)cc2oc(C)cc(=O)c2c1O	5.2%	/	-10.5%	-18.9%	-14.8%
